# Rows were chosen to be rich in hits. Some 6.5% of all compounds tested hit in one or more screens of this group.
# FMDV inh – antivirals against foot and mouth disease virus. FMDV antiviral cell-based qHTS. Potency, µM (doses to about 57.9 µM), inactives show at the highest dose activity change, negative = inhibition, most hits filed as inhibitors. actives 1.2% (n = 410,000). AID 1159524; calls by dose curve; tested in HEK293T cells; note: read-out not given here; potency is the fitted concentration of half-maximal effect; nearly all actives have a fitted effect of over 45% in size
# Vaccinia mCherry – inhibitors of vaccinia virus infection (mCherry reporter signal); Vaccinia virus mCherry reporter infection, fluorescence; Potency, µM (titrated, usually from 36.5 µM), for inactives: top-dose activity change, negative = inhibition, most hits filed as inhibitors; actives 0.63% (n = 310,000); AID 720579; calls by dose curve; tested in A549 cells; note: potency is the fitted concentration of half-maximal effect; nearly all actives have a fitted effect of over 35% in size
# LASV entry inh – inhibitors of Lassa virus binding or cell entry; actives 1.2% (n = 300,000); Lassa virus pseudotype entry inhibition, cell reporter; Potency, µM (doses to about 37.9 µM), for inactives: at the top dose activity change, negative = inhibition, hits mostly inhibitors; calls by dose curve; tested in HEK293 cells; note: potency is the fitted concentration of half-maximal effect; nearly all actives have a fitted effect of over 50% in size
# MARV entry inh – inhibitors of Marburg virus binding or cell entry. Potency, µM (highest dose often 37.8 µM), without a hit: at the top dose activity change, negative = inhibition, most hits filed as inhibitors. Marburg virus pseudotyped entry inhibition, cell reporter. AID 540276. actives 1.8% (n = 300,000); calls by dose curve; tested in HEK293 cells; note: potency is the fitted concentration of half-maximal effect
# Vaccinia Venus – vaccinia inhibition (Venus reporter) | Potency, µM (titrated, usually from 36.5 µM), for the others: at the highest dose activity change, negative = inhibition, hits mostly inhibitors | Vaccinia virus Venus reporter expression, fluorescence | actives 0.46% (n = 330,000); calls by dose curve; tested in A549 cells; note: potency is the fitted concentration of half-maximal effect; nearly all actives have a fitted effect of over 30% in size
# HCMV antiviral – blocks human cytomegalovirus replication; HFF cells, HCMV-luciferase reporter, 72 h; stronger effect = lower value; activity change, negative = inhibition, % at 57.5 µM; actives 4.5% (n = 410,000); AID 1259415; in the data active = activity change below about -60%; inconclusive = no clear call, values can overlap the other calls; inactive = above about -39%
#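 HFF cells seeded 16 h at 37C, treated with compounds, infected with luciferase-reporter HCMV at MOI 1 PFU/cell; luciferase read at 72 h post infection, normalized to buffer-only and Salinomycin controls.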
# Active calls of the source: *; i = inactive; ? = inconclusive; / = no result shown; + = active, no number; [ ] = dose if it differs, or a comment. % is set by controls: 0 for no effect and ±100 for the full control effect.
SMILES,FMDV inh,Vaccinia mCherry,LASV entry inh,MARV entry inh,Vaccinia Venus,HCMV antiviral
O=C(Nc1ccc2c(c1)CCCN2C(=O)c1cccs1)c1ccc(F)c(F)c1,?,-18.5%,?,/,-18.7%,?
COc1ccc(CC(=O)Nc2sc3c(c2C(=O)Nc2c(C)cccc2C)CCCCC3)cc1,-21.1%,?,-17.6%[46.1 µM],13.6%[46.1 µM],?,-70.4*
Cc1cc(/C=N/NC(=O)c2cccs2)c(C)n1-c1ccccc1,12.6µM*,/,2.06µM*,?,/,?
COc1ccc2nc(N/C(N)=N/C(=S)Nc3c(C)cccc3C)nc(C)c2c1,21.9%,/,?,?,/,-71.4*
Cc1ccc(C)c(C(=O)CN2C(=O)c3ccccc3S2(=O)=O)c1,35.6%,-4.9%,?,?,-1.6%,3.6
CCC(=O)C1=C(c2ccc(OC)c(OC)c2)N(C(=O)CC)n2c(nnc2-c2ccc(C)cc2)S1,-10.6%,-3.9%,?,/,-6.2%,34.4
Cc1c(N)nc([C@H](CC(N)=O)NC[C@H](N)C(N)=O)nc1C(=O)N[C@H](C(=O)N[C@H](C)[C@@H](O)[C@H](C)C(=O)N[C@H](C(=O)NCCc1nc(-c2nc(C(=O)NCCCCN=C(N)N)cs2)cs1)[C@@H](C)O)[C@@H](O[C@@H]1O[C@@H](CO)[C@@H](O)[C@H](O)[C@@H]1O[C@H]1O[C@H](CO)[C@@H](O)[C@H](OC(N)=O)[C@@H]1O)c1cnc[nH]1,-3.3%,i,/,/,-27.1%,/
COc1cc2c3c(n(C)c(=O)c2cc1OC)-c1cc2c(cc1C3=O)OCO2,-11.6%,-5.2%,?,0.562µM*,19.0%,/
O=C1CSc2ccc(C(=O)N3CCCCC3)cc2N1,-15.8%,i,/,/,-8.6%,-68.3*
COc1ccc(-c2nn(C)c3sc(C(=O)Nc4cc(OC)c(OC)c(OC)c4)cc23)cc1OC,-11.0%,-10.7%[7.34 µM],?,?,-3.2%[7.34 µM],-98.4*
O=C1/C(=C/C=C/c2ccccc2)Oc2c1ccc(O)c2CN1CCN(CCO)CC1,-24.2%,/,/,/,/,0.0
CC(C)OP(=O)(OC(C)C)C(Nc1cccc(C(=O)O)c1)c1ccccc1 (stereo not given),8.91µM*,-10.2%,8.0%,-5.3%[46.1 µM],-17.6%,-28.5
O=C1c2c(O)ccc(O)c2C(=O)c2c(NCCNCCO)ccc(NCCNCCO)c21,?,?,0.501µM*,0.0562µM*,10µM*,-98.4*
COc1cccc(/C=N/Nc2ncnc(N)c2[N+](=O)[O-])c1OC,-40.3%,/,8.2µM*,?,/,/
N#C/C(=C\c1ccc(O)c([N+](=O)[O-])c1)C(=O)NCc1ccccc1,-8.2%,/,/,/,/,-2.4
Cc1c(C(=N)C(C#N)C#N)c(=N)oc2c1ccc1ccccc12,-4.1%,-16.6%,/,/,?,-74.8*
Cn1nc(-c2ccncc2)nc2c(=O)n(C)c(=O)nc1-2,/,0.891µM*,/,/,1µM*,/
O=C(Nc1cccc(S(=O)(=O)C(F)F)c1)c1ccc(S(=O)(=O)N2CCCC2)cc1,-11.3%,-0.2%,5.01µM*,?,?,?
Cc1noc2ncnc(Sc3ccc(Br)cc3)c12,?,i,?,?,-16.9%,-106.2*
Cc1ccc(/C=N/Nc2ccc(C(=O)O)cc2)o1,-2.3%,/,-3.2%,-16.1%,/,92.3
CC(C)c1ccc(CNCc2ccccc2)cc1,/,-3.2%,13.4%,18.3µM*,-12.8%,?
CC(=O)N1CCC[C@H]1C(=O)NCC1Cc2cc(C)cc(-c3ccc(Cl)cc3)c2O1 (stereo not given in full),-3.7%,-17.2%,/,/,-10.0%,/
CC(C)(C)NC(=O)NC(=O)COC(=O)c1cccc(S(=O)(=O)N2CCCCC2)c1,-20.7%,-6.5%,8.1%,-1.8%,-6.6%,17.4
COc1ccc(CN(CC(=O)NC2CCCC2)C(=O)CCC(=O)Nc2nc(C)cs2)cc1,-12.4%,i,-15.3%[46.1 µM],-22.1%[46.1 µM],-10.7%,-9.1
COc1ccc(S(=O)(=O)N2CCCC2CNC(=O)C(=O)Nc2ccc(C)cc2)cc1 (stereo not given),-0.4%,?,?,?,-13.6%,?
SMILES,FMDV inh,Vaccinia mCherry,LASV entry inh,MARV entry inh,Vaccinia Venus,HCMV antiviral
CCCC(=O)NC(c1cccs1)c1cc(Cl)c2cccnc2c1O (stereo not given),-20.8%,-19.6%,?,3.55µM*,8.8%,-114.1*
C[C@@H]1NC(=O)/C(=C\c2ccccc2Cl)NC1=O,-9.0%,-12.4%,-2.2%,-2.9%,-3.2%,?
Cc1ccc(N2C(=O)NC(=O)/C(=C\C=C\c3ccco3)C2=O)cc1C,?,-2.1%,?,?,28.0%,-102.5*
CCc1ccc(C2=CC(c3cccc(Br)c3)n3nnnc3N2)cc1 (stereo not given),0.0%,-20.1%,-1.7%[46.1 µM],/,-12.3%,-66.3*
CCOC(=O)c1ccc(N2C(=O)c3n[nH]c(-c4ccco4)c3C2c2ccc(OC)cc2OC)cc1 (stereo not given),?,-12.5%,?,?,-18.4%,-105.2*
CCOC(=O)N1CCc2c(sc3c2c(=O)n(CCc2ccccc2)c(=O)n3Cc2ccc(F)cc2)C1,?,-21.2%,-3.9%[46.1 µM],?,-17.9%,-4.7
CCC(Sc1nc2ncccc2[nH]1)C(=O)NC1CCC(C)CC1 (stereo not given),0.0%,-24.3%,/,/,-8.4%,-8.8
CCN(CC)CCCN(C(=O)c1cccs1)c1nc(-c2ccc(OC)cc2)cs1,-13.7%,/,?,?,/,/
CC(=O)c1ccc(NS(=O)(=O)c2c(C)cc(C)cc2C)cc1,68.5%,-22.3%,?,?,-21.9%,?
CC(=O)Nc1cccc(NC(=S)Nc2cccc(Cl)c2C)c1,20.0%,-4.9%,/,/,-17.8%,40.8
O=S(=O)(c1ccccc1)c1nc(Nc2cccc(O)c2)sc1Cl,0.0%,-29.8%,?,?,-25.7%,-67.1*
Cc1nn2cc(-c3ccc(N)cc3)nc2s1,28.6%,-19.2%,?,-9.9%,-10.4%,14.7
O=C(Cn1cnc2ccccc21)Nc1ccc(SC(F)F)cc1,?,-7.1%,-16.3%[46.1 µM],3.16µM*,-22.7%,-10.2
COc1cccc(C(=O)N2CCCC(c3nc(-c4cccs4)no3)C2)c1 (stereo not given),-1.8%,/,-10.4%,2.0%,/,-103.5*
COc1cc(CNn2nnnc2N)cc(Br)c1OCc1c(Cl)cccc1Cl,?,/,?,?,/,-69.6*
CCNC(=O)CSc1nnc(CN2CCCCCC2=O)n1-c1ccccn1,-2.3%,7.3%,-2.9%,2.0%[46.1 µM],-4.8%,11.2
Cc1c(Cl)cccc1Nc1nc(N)nc(CSc2ncccn2)n1,56.4%,/,2.8%,-18.7%,/,-93.8*
Cc1cc(S(=O)(=O)NCc2cccnc2)ccc1F,17.1%,i,?,3.9%[46.1 µM],-9.3%,-9.2
COc1ccc(/C=C2/SC(=S)N(CCCC(=O)Nc3ccc(O)cc3)C2=O)cc1OC,-20.5%,/,/,/,/,-73.1*
Cc1c(Br)c([N+](=O)[O-])nn1CCCC(=O)N1CCN(c2ccccc2)CC1,-12.8%,-27.7%,15.2%,12.6µM*,-8.5%,-25.1
CC(=O)Nc1ccc(S(=O)(=O)Nc2cccc3cccnc23)cc1,-12.4%,-1.3%,/,-8.8%[46.1 µM],-1.5%,-82.8*

# Bioassay records as filed in PubChem.
